Source: PubChem (National Center for Advancing Translational Sciences (NCATS))
Sampled rows, rich in hits. Any-hit rate of the full collection: about 6.5%.
Lassa entry inh = blocks Lassa virus binding to or entry into cells. AID 540256. Potency, µM (top dose mostly 37.9 µM), inactives show at the highest dose activity change, negative = inhibition, hits mostly inhibitors. Lassa virus pseudotype entry inhibition, cell reporter. 1.2% of 300,000 active; calls by dose curve; tested in HEK293 cells; further: potency means the concentration at half of the fitted maximal effect; nearly all actives have a fitted effect of over 50% in size
VACV Venus inh = vaccinia inhibition (Venus reporter); Vaccinia virus Venus reporter expression, fluorescence; Potency, µM (top dose mostly 36.5 µM), for inactives: at the highest dose activity change, negative = inhibition, actives largely listed as inhibitors; 0.46% of 330,000 active; AID 720580; calls by dose curve; tested in A549 cells; further: potency means the concentration at half of the fitted maximal effect; nearly all actives have a fitted effect of over 30% in size
HCMV inh = human cytomegalovirus inhibition; HFF cells, HCMV-luciferase reporter, 72 h; hits give low values; activity change, negative = inhibition, % at 57.5 µM; 4.5% of 410,000 active; in the data active means activity change below about -60%; inconclusive means no clear call, values can overlap the other calls; inactive means above about -39%
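Two compound doses tested in HFFs infected with HCMV-luciferase, MOI 1 PFU/cell, 72 h at 37C. Lysate luminescence read with OneGlo; data normalized against buffer-only and 10uM Salinomycin inhibitor controls.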
Marburg entry inh = Marburg virus entry inhibition | Marburg virus pseudotyped entry inhibition, cell reporter | Potency, µM (highest dose often 37.8 µM), without a hit: at the top dose activity change, negative = inhibition, most hits filed as inhibitors | AID 540276 | 1.8% of 300,000 active; calls by dose curve; tested in HEK293 cells; further: potency means the concentration at half of the fitted maximal effect
Vaccinia mCherry = inhibitors of vaccinia virus infection (mCherry reporter signal); Vaccinia virus mCherry reporter infection, fluorescence; Potency, µM (titrated, usually from 36.5 µM), for inactives: top-dose activity change, negative = inhibition, most hits filed as inhibitors; 0.63% of 310,000 active; calls by dose curve; tested in A549 cells; further: potency means the concentration at half of the fitted maximal effect; nearly all actives have a fitted effect of over 35% in size
FMDV antiviral = blocks foot and mouth disease virus. FMDV antiviral cell-based qHTS. Potency, µM (titrated, usually from 57.9 µM), without a hit: at the highest dose activity change, negative = inhibition, most hits filed as inhibitors. 1.2% of 410,000 active; calls by dose curve; tested in HEK293T cells; further: read-out not given here; potency means the concentration at half of the fitted maximal effect; nearly all actives have a fitted effect of over 45% in size
Starred values were filed as active, the others as inactive; i = inactive; u = inconclusive; x = no result shown; [ ] = remark or other dose. On the % scale 0 is the no-effect control and ±100 the full control effect.

SMILES	Lassa entry inh	VACV Venus inh	HCMV inh	Marburg entry inh	Vaccinia mCherry	FMDV antiviral
CC(/C=N\NC(=O)Cn1c(C)nc2ccccc21)=C\c1ccccc1	-23%	-15%	-86*	u	-29%	u
Cc1cc(Nc2ccccc2C)n2nc(Cc3ccc(Cl)cc3)nc2n1	-19%[46.1 µM]	3%	-29	-2%[46.1 µM]	-2%	-20%
O=C(CSc1nc2c([nH]c3ccccc32)c(=O)n1-c1ccccc1F)Nc1ccccc1C(F)(F)F	u	-22%	-89*	x	-2%	-18%
O=[N+]([O-])c1cc(Cl)ccc1Nc1nc(Nc2ccc(Cl)cc2[N+](=O)[O-])nc(N2CCOCC2)n1	x	-13%	x	x	10%	x
COc1ccc(CNC(=O)c2cc3c(=O)n4ccccc4nc3n(Cc3ccco3)c2=N)cc1	x	x	x	6%	x	x
O=C(Nc1ccccc1)c1cccc(-c2nnc(-c3ccccc3)o2)c1	2%	-9%	6	14%	x	-6%
CCCCN(CC)C(=O)C1CCCN(c2ncnc3c2nc2n3CCCCC2)C1 (stereo not given)	-24%[46.1 µM]	7%	-5	x	-3%	-30%
CCOc1ccccc1-c1nc(CN2CCN(C(=O)c3ccco3)CC2)c(C)o1	x	x	-7	x	x	-9%
COc1cccc(C(c2sc3nc(-c4ccco4)nn3c2O)N2CCOCC2)c1 (stereo not given)	9%[46.1 µM]	4%	-3	x	4%	3%
O=[N+]([O-])/C=C/c1cn(Cc2ccc(F)cc2)c2ccccc12	u	-30%	u	7.3µM*	u	u
COC(=O)c1ccc(/C=N/NC(=O)CNc2cccc(C)c2)cc1	u	-1%	-6	3%[46.1 µM]	-1%	-4%
CCCCn1nc(C(=O)NCC(c2cccs2)N2CCOCC2)c2ccccc2c1=O (stereo not given)	x	x	u	x	x	32µM*
Cc1ccc(S(=O)(=O)N(CCCO)CC(O)CON=C2c3ccccc3-c3ccccc32)cc1 (stereo not given)	u	-8%	31	u	-22%	35µM*
C=CC[C@@H]1C=C[C@@H](Oc2ccc(OC)cc2)[C@H](COC(=O)c2ccc(Br)cc2)O1	x	x	x	-4%[14.2 µM]	x	x
C/C(CCC1CC(C)(C)OC1=O)=N\NC(N)=S (stereo not given)	22%	u	-93*	u	u	-2%
Cc1ccc(NC(=O)C2CCN(S(=O)(=O)c3ccc4c(c3)NC(=O)C(C)S4)CC2)cc1Cl (stereo not given)	x	x	-99*	x	x	u
Cc1ccc(NC(=O)NNC(=O)CSC2CCc3ccccc32)c(C)c1 (stereo not given)	x	x	-14	x	x	x
O=C(O)CCCC(=O)OCCCc1cc2ccccc2c(=O)o1	x	x	-3	x	x	x
N#C/C(=C\c1cccc(NC(=O)c2ccccc2Cl)c1)C(=O)NCCc1ccccc1	u	-5%	u	11µM*	-25%	28µM*
COc1ccccc1NC(=O)CN1C(=O)C2(SCC(=O)N2c2ccc(C)c(C)c2)c2ccccc21 (stereo not given)	u	-17%	-72*	x	-25%	u
N#CC1(NC(=O)CSc2nc3ccc([N+](=O)[O-])cc3s2)CCCCC1	-7%	-6%	-81*	u	-7%	u
CSC(SC)=C(C#N)C(=O)c1ccccc1	u	0%[7.34 µM]	40	4%[46.1 µM]	i[7.34 µM]	16µM*
S=C1NCCOc2ccccc21	x	x	-5	x	x	x
Cc1ccc(-c2csc(NC(=O)c3c(C)noc3C)n2)cc1	x	x	14	x	x	0%
COc1ccc(-n2nc(C(=O)NCC(=O)NC3CCCCC3)c3ccccc3c2=O)c(OC)c1	13µM*	-3%	22	u	-15%	1%
O=[N+]([O-])c1cccc2nc3ccccc3c(NCCCn3ccnc3[N+](=O)[O-])c12	u	1.4µM*	-97*	u	2.8µM*	14µM*
Cn1nc(-c2ccccc2F)c2cc(C(=O)N3CCN(c4ccccc4F)CC3)sc21	u	3%	-28	-10%[46.1 µM]	-13%	-7%
